{"source": "PubChem BioAssay AID1788", "about": "(Vanderbilt High Throughput Screening Facility, 2009)", "system": "Calcium channel L-type (rat)", "assay": "PubChem AID 1788", "conditions": "MDS Pharma lead profiling panel, radioligand binding, benzothiazepine site, at 10 µM, hits give high values", "note": "A number with no mark means an inactive call. How the calls were made is not given here.", "data": [{"smiles": "CCOC(=O)N1CCC(NCCNC(=O)c2ccccc2C)CC1", "values": [{"measurement": "inhibition", "value": -4, "unit": "%"}]}]}
